From the supplement of paper PMC9177965
“And” between values parts separate entries of the source, which are not always exact repeats. Equal entries are not always repeated.

Test system: HT29 RNF43 G659fs (RNF43 659mut, CRISPR-edited)
Test: cell viability activity relative to DMSO (negative = inhibition); higher = more viable cells (less growth inhibition)
Details: 5 µM; 96 h
Experimental: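 Broad Repurposing Library primary screen at a single dose of 5 uM. HT29 sg-Ctrl and HT29 RNF43 G659fs CRISPR-edited isogenic cells were seeded at 2500 cells/well in 384-well plates in duplicate and treated for 96 h. Viability was read by CellTiter-Glo and reported as % activity relative to DMSO, with MG132 as the positive control (negative = growth inhibition).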

In order of falling cell viability activity:
1. COc1cc([C@@H]2c3cc4c(cc3[C@@H](O[C@@H]3O[C@@H]5CO[C@@H](C)O[C@H]5[C@H](O)[C@H]3O)[C@H]3COC(=O)[C@H]23)OCO4)cc(OC)c1OP(=O)(O)O  -25.3%
2. CC(C)c1ccc(C(=O)N=C(N)N)cc1S(C)(=O)=O  -25.7%
3. CC(=O)OC1CC2CCC1(C)C2(C)C (stereo not given)  -28.1%
4. Cc1cccc(C)c1NC(=O)CN1CCN(CCCC(c2ccc(F)cc2)c2ccc(F)cc2)CC1  -28.2%
5. CCOc1cc2ncc(C#N)c(Nc3ccc(OCc4cccc(F)c4)c(Cl)c3)c2cc1NC(=O)/C=C/CN(C)C  -30.8%
6. CC(=O)N1CCN(CCOc2ccc(C3CCN(C4=Nn5c(nnc5C(F)(F)F)CC4)CC3)cc2)CC1  -32.3%
7. C=C[C@@](C)(/C=C/c1ccc(O)cc1)CCC=C(C)C  -39.5%
8. Cc1nc(NC(=O)N2CCC[C@H]2C(N)=O)sc1-c1ccnc(C(C)(C)C(F)(F)F)c1  -49.8%
9. COc1cccc2cc(-c3nc([C@H]4CC[C@H](C(=O)O)CC4)n4ncnc(N)c34)[nH]c12  -50.5%
10. CC(C)NC[C@@H](C(=O)N1CCN(c2ncnc3c2[C@H](C)C[C@H]3O)CC1)c1ccc(Cl)cc1  -53.6%
11. O=c1cc(N2CCOCC2)oc2c(-c3cccc4c3sc3ccccc34)cccc12  -57.6%
12. CC1=NN(c2ccc(C(=O)O)cc2)C(=O)/C1=C\c1ccc(-c2cc(C)c(C)cc2[N+](=O)[O-])o1  -62.3%
13. COC(=O)Nc1nc2cc(C(=O)c3cccs3)ccc2[nH]1  -64.5%
14. Nc1ccc2cc3ccc(N)cc3nc2c1  -64.5%
15. CCCCCCCCCCC(CO)CCCCCCCC (stereo not given)  -65.4%
16. COC(=O)C1=C(C)NC(C)=C(C(=O)OCCCN2CCC(c3ccccc3)(c3ccccc3)CC2)[C@@H]1c1cccc([N+](=O)[O-])c1  -65.6%
17. CC(C)N1CCN(c2ccc(OC[C@@H]3CO[C@@](Cn4cncn4)(c4ccc(Cl)cc4Cl)O3)cc2)CC1  -68%
18. O=C(/C=C/c1ccc2ccccc2n1)c1ccncc1  -68.9%
19. Cn1cnc2c(F)c(Nc3ccc(Br)cc3Cl)c(C(=O)NOCCO)cc21  -71.6%
20. Nc1cc(C(F)(F)F)c(-c2cc(N3CCOCC3)nc(N3CCOCC3)n2)cn1  -75.9%
21. CC(C)(C)c1ccc(C(=O)CCCN2CCC(OC(c3ccccc3)c3ccccc3)CC2)cc1  -79.7%
22. CC(C)(C)c1ccc(S(=O)(=O)/C=C/C#N)cc1  -80.4%
23. CO[C@@H](C)Cn1c(=O)n(C)c2cnc3ccc(-c4cncc(C(C)(C)O)c4)cc3c21  -81.7%
24. O=C(NNc1nc2cc(F)ccc2n2cccc12)c1cnccn1  -82.8%
25. O=C(NC[C@H](O)CO)c1ccncc1Nc1ccc(I)cc1F  -83.4%
26. CN1CC[C@H](c2c(O)cc(O)c3c(=O)cc(-c4ccccc4Cl)oc23)[C@H](O)C1  -83.4%
27. Cc1cnc(Nc2ccc(N3CCN(C)CC3)cc2)nc1Nc1cccc(S(=O)(=O)NC(C)(C)C)c1  -83.9%
28. Cn1c(=O)c(F)c(Nc2ccc(I)cc2F)c2c(=O)n(C[C@@H](O)CO)cnc21  -86.8%
29. Cc1ccc([N+](=O)[O-])cc1S(=O)(=O)N(C)/N=C/c1cnc2ccc(Br)cn12  -88.7%
30. CCCCNc1ncc2c(-c3ccc(CN4CCN(C)CC4)cc3)cn([C@H]3CC[C@H](O)CC3)c2n1  -89.4%
31. Cc1[nH]nc2ccc(-c3cncc(OC[C@@H](N)Cc4ccccc4)c3)cc12  -89.5%
32. COc1cc2c(Nc3ccc(Cl)c(Cl)c3F)ncnc2cc1OC[C@@H]1C[C@@H]2CN(C)C[C@@H]2C1  -90.6%
33. C1CCC(C(CC2CCCCN2)C2CCCCC2)CC1 (stereo not given)  -92.4%
34. COc1cc2nc(N3CCC(N4CCCCC4)CC3)nc(NC3CCCCCC3)c2cc1OC  -93.5%
35. CC[C@@]1(O)C(=O)OCc2c1cc1n(c2=O)Cc2cc3c([N+](=O)[O-])cccc3nc2-1  -93.9%
36. CC(C)C[C@H](NC(=O)[C@@H](NC(=O)c1cccc(-c2ccccc2)n1)[C@@H](C)O)B(O)O  -95.1%
37. c1ccc2c(-c3cnn4cc(-c5ccc(N6CCNCC6)cc5)cnc34)ccnc2c1  -95.2%
38. CC(C)C[C@@H](C=O)NC(=O)[C@H](CC(C)C)NC(=O)[C@H](CC(C)C)NC(=O)OCc1ccccc1  -96.9%
39. CC1(COc2ccc3c(c2)ncn3-c2ccc3cccc(N4CCC(N)CC4)c3n2)COC1  -98.3%

For CC1(C)CC(=O)c2c(C(F)(F)F)nn(-c3ccc(C(N)=O)c(N[C@H]4CC[C@H](OC(=O)CN)CC4)c3)c2C1, the cell viability activity was -89.4% and -91.3% and -87.7%.
